Reference: PubChem BioAssay AID1259240 (Keith Lab, Institute of Cancer Science, University of …, 2017)
A number with no mark means an inactive call. The source made the active and inactive calls. No stated cut-off is given here; in the data, active means fold change mostly below about -2 (no sharp cut-off); inactive means mostly above about -1.8.

Test: TERT promoter activity modulators, primary screen, cell-based, luciferase reporter, human (AID 1259240)
Conditions: A2780 TERT promoter luciferase reporter, 16 h; at 20 µM, fold versus average of vehicle-only wells

Row | SMILES | fold change
1 | O=C(C1CCCN1S(=O)(=O)c1cccc2nsnc12)N1CCN(c2ccccn2)CC1 (stereo unspecified) | -1.3
2 | Cc1ccc2ccc(C(Nc3ccccn3)c3ccncc3)c(O)c2n1 (stereo unspecified) | -1.62
3 | CCN(CC)C(=O)c1sc(N2C(=O)Nc3ccccc3N2O)c(C(=O)OC)c1C | 1.14
4 | O=c1nc2s/c(=C\c3ccco3)c(=O)n2nc1Cc1ccc(Cl)cc1 | -1.46
5 | Cc1nc(SCc2c(F)cccc2Cl)c2c(=O)n(C)c(=O)n(C)c2n1 | 1.27
6 | CN(C)c1ccc(/C=c2\sc3nc(-c4ccco4)nn3c2=O)cc1 | 1.37
7 | CN(C)c1nc(C(=O)OCCO)nc(N(C)C)n1 | -3.45 (active)
8 | FC(F)(F)c1ccc2c(c1)C1C=CCC1C(c1ccncc1)N2 (stereo unspecified) | -1.04
9 | CC1CCCCC1NC(=O)CN(C)S(=O)(=O)c1ccc2c(c1)CCC(=O)N2 (stereo unspecified) | 1.04
10 | CN1C(=O)C2ON(c3ccc(Cl)cc3)C(c3cccs3)C2C1=O (stereo unspecified) | -1.37
11 | Cc1cc(C)cc(N(CC(=O)O)S(=O)(=O)c2ccc3[nH]c(=O)c(=O)[nH]c3c2)c1 | 1.37
12 | CCOC(=O)c1[nH]c2ccc(F)cc2c1N | -1.48
13 | Cc1cc(C)n(-c2nc3ccccc3n3cnnc23)n1 | -1.18
14 | Nc1ncnc2c1nc1n2CC(O)CS1 (stereo unspecified) | -1.44
15 | CC(C)Cc1c(O)nc(SCCN2CCOCC2)[nH]c1=O | -1.64
16 | O=C(c1cnc2ccccc2n1)N1CCn2c(nc3ccccc32)C1 | 1.4
